system: MILI (PIWIL2) piRISC loaded with L1MC piRNA (26 nt); assay: pre-steady-state target cleavage rate (min^-1); guide: L1MC piRNA 5'p-UAACUAAAUACUAUGCAAGCUGUAGG; MIWI and MILI are mouse PIWI proteins and EfPiwi is from a freshwater sponge; tags in brackets are library labels; higher = faster piRNA-guided slicing of the target; conditions: auxiliary factor: none (no GTSF1)
Method in brief: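 Cleave-'n-Seq reactions paired 0.1 nM transcribed, DNA-blocked target RNA library with 1 nM active affinity-purified piRISC holding one synthetic guide, plus or minus 500 nM GTSF1 partner protein, in HEPES–potassium acetate buffer at 33 °C for 0–8 or 0–960 min. After sequencing of uncleaved targets and normalisation to depth and weakly complementary targets, the pre-steady-state cleavage rate was taken from a burst-and-steady-state fit. Three trials were pooled, and k3 was capped at 0.0001 min^-1.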

pre-steady-state target cleavage rate, < 0.0001:
UCCUGGAUCAGCUUCCAUAGUAUUAAGUUA
UCCUGGAUGUCGAUCCUUAGUAUUUAGUUA
UCCUGGAUGUCGAACGUAUCUAUUUAGUCUA
UCCUGGAUGUCGAACCUUAGUAUUUAGAUA
UCCUGGAUGUGCUUGCAUACAUAAAUCAAA [g12:g20:cont:t1A]
UCCUGGAUGUCGAAGCAGUAGUAUUUAGUUA
